# Screening results deposited in PubChem by University of Kansas High Throughput Screening Laboratory.
# Pf apPOL inh – Pf-apPOL inhibitors, biochemical, fluorescence. Recombinant Pf-apPOL, molecular beacon fluorescence, 1.5 h. inhibition, % at 10 µM. hit rate 0.25% among 210,000. AID 1794808, 2022
# mHTT CaM bind – mutant huntingtin-calmodulin interaction inhibitors – biochemical, AlphaScreen, primary screen | P42858 | AlphaScreen His-mHTT/GST-CaM binding, luminescence | inhibition, % at 15 µM | hit rate 3.6% among 190,000;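 note: 0% = both proteins with DMSO and 100% = one protein alone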
# * hit, by the source's call; . = no result given. Hits are enriched below; roughly 3.6% of the tested compounds scored in any of these assays. Cut-off read from the data, not from the text of the source: active = inhibition above about 50%; inactive = the rest.
SMILES,Pf apPOL inh,mHTT CaM bind
COc1cccc(C(=O)N(CN2CCCC2=O)c2cccc(C(F)(F)F)c2)c1,-3,-14
Cn1cc(C2=CCN(C(=O)NCc3cccc(F)c3)CC2)c2cccnc21,-5,50*
N#CC1=C(N)SC(N)=C(C#N)C1c1ccncc1,.,2
CN(C)c1ccc(CNC(=O)c2cn3cc(Cl)ccc3n2)cc1,0,15
O=c1cc(C(F)(F)F)[nH]n1-c1ccccc1,6,.
O=C1OC(c2ccc(Br)o2)=N/C1=C\c1coc2ccc(Cl)cc2c1=O,-3,-6
O=S(=O)(Cc1ccccc1)N1CCC(Oc2nc3ccccc3s2)CC1,-8,-16
O=C(NC1CC2CC1N(C(=O)Cc1c(F)cccc1Cl)C2)c1cccs1 (stereo not drawn),-1,5
O=C(/C=C1\NC2(CCCC2)Cc2ccccc21)Nc1cccnc1,-4,17
CN(Cc1ccccc1)S(=O)(=O)c1ccc(F)c(C(=O)Nc2cc(Cl)ccc2Cl)c1,-3,-1
CSc1ccccc1NC(=O)CN1C(=O)C2CCCN2C(=O)c2cc(F)ccc21 (stereo not drawn),-5,-5
CCOc1ccc2c(c1)-c1c(ssc1=S)C(C)(C)N2C,.,97*
CC(=O)c1ccc(NC(=O)c2ccc3nc(-c4ccco4)c(-c4ccco4)nc3c2)cc1,-4,100*
CC1CCN(C(=O)C2c3ccccc3CCN2CC(=O)Nc2ccc(Cl)cc2)CC1 (stereo not drawn),-4,62*
CSc1nc2c(c(=O)[nH]1)C(c1ccc(Br)cc1)c1c(nc(SC)[nH]c1=O)O2,-4,3
Cc1cccc(C(=O)Nc2c(C)nc3scc(C)n3c2=O)c1,-2,-2
CCc1c(C#N)c(SCC(=O)Nc2cccc(C(C)=O)c2)nc2c1C(=O)CC(C)(C)C2,0,1
COc1ccc(N2CCN(CC(O)COc3c(OC)cccc3OC)CC2)cc1 (stereo not drawn),-6,7
O=C(NC(Nc1cccc([N+](=O)[O-])c1)C(Cl)(Cl)Cl)c1cccc(Cl)c1 (stereo not drawn),-1,86*
CCCC12CN3CC(CCC)(CN(C1)C3c1ccc(Br)cc1)C2=O (stereo not drawn),4,-19
COc1ccc(C2=NN3C(C2)c2cc(Cl)ccc2OC3(C)C)cc1 (stereo not drawn),-16,38
N#Cc1c(-c2ccccc2)cc(-c2ccc(F)cc2)nc1F,.,0
COCCn1cc(NC(=O)Nc2ccc(OC)cc2OC)c2ccccc21,-3,22
COc1ccc(C(=O)Nc2c3c(nn2-c2cccc(Cl)c2)CSC3)cc1OC,-5,57*
Cn1ncc(N2CCC(C(=O)NCc3ccc(F)cc3F)CC2)cc1=O,-3,-6
SMILES,Pf apPOL inh,mHTT CaM bind
O=C(Nc1ccc(F)cc1)c1ccccc1N=Cc1cc(Cl)cc(Cl)c1O,-10,.
Cc1ccc(CNC(=O)c2cnn3c(C)c(Cc4ccccc4F)c(C)nc23)cc1,-9,5
Cc1noc(-c2nn(C)c3c2CN(C(=O)Nc2ccc(Cl)cc2)CC3)n1,1,58*
Clc1ccc(OCCn2cnc3ccccc32)c(Cl)c1,-6,0
COc1ccc(C2CC(=O)NC(Nc3nc(C)c4ccc(C)cc4n3)=N2)cc1 (stereo not drawn),-11,68*
Nc1ccc(Nc2ccccc2)c(Cl)c1,-7,48
Cc1ccc(C)n1-c1ccc2ncccc2c1,-1,67*
Cc1ccccc1C(=O)N1CCCC(c2ccnc(Nc3cccc(F)c3)n2)C1 (stereo not drawn),-2,99*
O=C1CSC(c2cc3c(cc2[N+](=O)[O-])OCO3)N1C1CCCCC1 (stereo not drawn),0,19
O=C(CCN1CCN(C2c3ccccc3-c3ccccc32)CC1)Nc1ccccc1F,-2,15
CC(C)C(=O)Nc1ccc(C2(C(=O)N3CCCC3)CCCCC2)cc1,8,13
C=CCc1c(C)nc2nc(SCC(=O)Nc3ccc(C)c(C)c3)nn2c1C,-4,53*
Cc1cccc(OCC(=O)N2CCc3c(c(-c4nc(-c5ccc(F)cc5)no4)nn3C)C2)c1,-7,-2
Cc1cc(S(=O)c2cc(C)cc(C(C)(C)C)c2O)c(O)c(C(C)(C)C)c1,.,72*
CCOc1ccc(/C=C2\N=C(c3ccc(C)cc3)OC2=O)cc1,6,0
Cc1ccc(C2C(C#N)=C(N)Oc3n[nH]c(-c4ccccc4)c32)s1 (stereo not drawn),-3,13
COc1cccc(C2C3=C(Nc4ncnn42)c2ccccc2OC3c2ccccc2OC)c1 (stereo not drawn),-7,64*
CCOc1cc(/C=C2\C(=O)Nc3ccc(Br)cc32)cc(Cl)c1O,0,100*
C[N+]1(CC(O)COc2ccc(C34CC5CC(CC(C5)C3)C4)cc2)CCCC1 (stereo not drawn),2,52*
Cc1nc(N)[nH]c(=O)c1Oc1ccccc1,-2,-2
Cc1cc2c(cc1C)NC(CC(=O)Nc1ccccc1C)C(=O)N2 (stereo not drawn),-2,5
O=C1Nc2ccccc2S/C1=C\C(=O)N1CCN(c2ccc(F)cc2)CC1,-24,26
Cc1sc2c(=O)n(C3CC3)cnc2c1C(=O)N1CCCCC1,-3,-11
Cc1nc(-c2ccc(OCc3ccc(F)c(F)c3)cc2)no1,-6,-13
CCOc1ccc(CC(=O)N2CCCC2c2ccc(Cl)cc2)cc1 (stereo not drawn),2,7
SMILES,Pf apPOL inh,mHTT CaM bind
Cc1cc(-c2ccccc2)n(-c2cc(Nc3cccc(C(F)(F)F)c3)ncn2)n1,-3,93*
COc1ccc(NC(=O)Cn2c(-c3ccccc3F)nc3ccccc3c2=O)cc1OC,-1,1
N#CC1=C(N)C(C#N)(C#N)C(c2cccc(Oc3ccccc3)c2)C2CCCC=C12 (stereo not drawn),4,50*
COCCCNC(=O)c1nn(-c2ccc(OC)cc2OC)c(=O)c2ccccc12,-5,-10
CCC(=O)NCc1csc(C2CCN(C(=O)c3cccc(Cl)c3)CC2)n1,-4,4
CCOc1ccccc1CN1CCCC1c1c(C)noc1CC (stereo not drawn),8,-22
Cc1nc2ccc(N(C)C)cc2s1,-7,13
Cc1sc2ccn(C)c(=O)c2c1C(=O)N1CCN(c2ccc(Cl)cc2)CC1,-6,70*
CC(=O)NC(c1ccccc1)c1cc([N+](=O)[O-])c2cccnc2c1O (stereo not drawn),0,100*
COc1ccc(NC(=O)c2c(NC(=O)CNCCO)sc3c2CCC3)cc1,-1,62*
CC(C(=O)N1CCCCC1)C1CCN(S(=O)(=O)c2cccs2)CC1 (stereo not drawn),-4,-2
Cc1ccc(F)cc1S(=O)(=O)NCCC1CCN(C(=O)c2ccccc2)CC1,2,54*
Oc1ccc(Br)c(C(Nc2ccccn2)c2ccc3cccnc3c2O)c1 (stereo not drawn),-4,100*
CCOc1ccc(N2C(=O)CC(NCc3ccc(F)cc3)C2=O)cc1 (stereo not drawn),-1,-12
